Compounds without any hit were thinned out: in the full panel of roughly 83,000, 20% have a hit.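 Compound tested at a single concentration for 48 hours in 96-well plates; a percent growth value below 10 was scored as active.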 A number with no mark means an inactive call. Activity calls are given as the source filed them.
tested on: HS 578T breast; test: NCI-60 one-dose screen, 48 h (100 = growth as untreated, 0 = no growth, -100 = all killed); conditions: 10 µM unless noted

| SMILES | growth |
| --- | --- |
| COc1cc2nc(-c3ccc(Cl)cc3)cc(OCCCN3CCOCC3)c2cc1OC | 76.4% |
| COc1ccc(NC(N)=NCCCOc2ccc(F)cc2)cc1 | 113% |
| COC(=O)CNC(=O)[C@]12CCC(C)(C)C[C@H]1C1=CC[C@@H]3[C@@]4(C)Cc5c([nH]c6ccccc56)C(C)(C)[C@@H]4CC[C@@]3(C)[C@]1(C)CC2 | 87.5% |
| C[C@H]1[C@H](C)CC[C@]2(C(=O)Nc3ccc4ncccc4c3)CC[C@]3(C)C(=CC[C@@H]4[C@@]5(C)CCCNC(C)(C)[C@@H]5CC[C@]43C)[C@H]12 | -53.3% (active) |
| COc1cc(NC(C)CCCNC(=O)CCC(=O)NCCCNCCCCCCCCCCNCCCNC(=O)CCC(=O)NCCCC(C)Nc2cc(OC)cc3cccnc23)c2ncccc2c1 (stereo unspecified) | 64.5% [8 µM] |
| CCCCCN1C=C/C(=C\C(=O)n2ccc3ccccc32)c2ccccc21 | 92.2% |
| Cc1cc2nc3c4ccc(Br)cc4n(CCN(C)C)c3nc2cc1C | 53.9% |
| CC1(C)CC(=O)C2=C(C1)N(c1ccc(F)cc1F)C(N)=C(C#N)C2c1cc(Br)ccc1F (stereo unspecified) | 105% |
| C[C@H]1[C@H](C)CC[C@]2(C(=O)NCC#CCN3CCN(C)CC3)CC[C@]3(C)C(=CC[C@@H]4[C@@]5(C)Cc6c([nH]c7ccccc67)C(C)(C)[C@@H]5CC[C@]43C)[C@H]12 | 82.8% |
| COc1cc2nc(-c3ccc(C(F)(F)F)cc3)cc(OCCCN3CCOCC3)c2cc1OC | 54.7% |
| O=C1c2c(c3c4cccc(F)c4[nH]c3c3ccc4ccccc4c23)C(=O)N1O | 62.1% |

— PubChem BioAssay (NCI)
